# Assay results taken from PubChem BioAssay.
# Unmarked numbers belong to inactive results. The source made the active and inactive calls.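 How the source made its calls, unless noted: active means inhibition above the hit cutoff set in the earlier primary screen (cut at about 27% in these data); inactive means the rest.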
# What was measured:
# [1] = target: Protein phosphatase methylesterase 1 (Homo sapiens) (UniProt Q9Y570); test: human PME-1 methylesterase inhibition confirmation – biochemical, fluorescence polarization, FP-Rh probe, triplicate (AID 2171); settings: recombinant PME-1, FP-Rh probe fluorescence polarization; at 5.9 µM; active compounds read high;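 further: 0% = enzyme with DMSO and 100% = wells lacking PME-1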
# Protein phosphatase methylesterase 1 (Homo sapiens), sequence (Q9Y570 whole entry, looked up, the tested form may be a part): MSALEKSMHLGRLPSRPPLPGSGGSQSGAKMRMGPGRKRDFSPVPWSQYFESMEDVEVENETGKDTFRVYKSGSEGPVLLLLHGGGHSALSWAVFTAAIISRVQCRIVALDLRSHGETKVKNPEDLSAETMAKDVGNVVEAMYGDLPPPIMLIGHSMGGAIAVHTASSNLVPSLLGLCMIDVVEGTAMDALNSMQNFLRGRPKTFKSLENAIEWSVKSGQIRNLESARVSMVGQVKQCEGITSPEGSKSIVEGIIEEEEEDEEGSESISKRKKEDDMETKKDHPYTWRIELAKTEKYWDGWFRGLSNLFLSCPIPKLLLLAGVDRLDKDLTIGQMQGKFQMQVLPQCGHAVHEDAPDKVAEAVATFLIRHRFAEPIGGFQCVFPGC
# [2] = target: Nuclear receptor coactivator 3 (Homo sapiens) (UniProt Q9Y6Q9); test: NCOA3 GAL4-fusion reporter inhibition – cell-based, luminescence, quadruplicate, confirmation (AID 588792;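 active means mean inhibition over 43.08%, the solvent-only control mean plus 3 SD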;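 further: 0% = DMSO treated cells and 100% = gossypol at 36 µM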); settings: HEK293 GAL4-SRC3 luciferase reporter, at 3.6 µM, active compounds read high
# Nuclear receptor coactivator 3 (Homo sapiens), sequence (Q9Y6Q9 whole entry, looked up, the tested form may be a part): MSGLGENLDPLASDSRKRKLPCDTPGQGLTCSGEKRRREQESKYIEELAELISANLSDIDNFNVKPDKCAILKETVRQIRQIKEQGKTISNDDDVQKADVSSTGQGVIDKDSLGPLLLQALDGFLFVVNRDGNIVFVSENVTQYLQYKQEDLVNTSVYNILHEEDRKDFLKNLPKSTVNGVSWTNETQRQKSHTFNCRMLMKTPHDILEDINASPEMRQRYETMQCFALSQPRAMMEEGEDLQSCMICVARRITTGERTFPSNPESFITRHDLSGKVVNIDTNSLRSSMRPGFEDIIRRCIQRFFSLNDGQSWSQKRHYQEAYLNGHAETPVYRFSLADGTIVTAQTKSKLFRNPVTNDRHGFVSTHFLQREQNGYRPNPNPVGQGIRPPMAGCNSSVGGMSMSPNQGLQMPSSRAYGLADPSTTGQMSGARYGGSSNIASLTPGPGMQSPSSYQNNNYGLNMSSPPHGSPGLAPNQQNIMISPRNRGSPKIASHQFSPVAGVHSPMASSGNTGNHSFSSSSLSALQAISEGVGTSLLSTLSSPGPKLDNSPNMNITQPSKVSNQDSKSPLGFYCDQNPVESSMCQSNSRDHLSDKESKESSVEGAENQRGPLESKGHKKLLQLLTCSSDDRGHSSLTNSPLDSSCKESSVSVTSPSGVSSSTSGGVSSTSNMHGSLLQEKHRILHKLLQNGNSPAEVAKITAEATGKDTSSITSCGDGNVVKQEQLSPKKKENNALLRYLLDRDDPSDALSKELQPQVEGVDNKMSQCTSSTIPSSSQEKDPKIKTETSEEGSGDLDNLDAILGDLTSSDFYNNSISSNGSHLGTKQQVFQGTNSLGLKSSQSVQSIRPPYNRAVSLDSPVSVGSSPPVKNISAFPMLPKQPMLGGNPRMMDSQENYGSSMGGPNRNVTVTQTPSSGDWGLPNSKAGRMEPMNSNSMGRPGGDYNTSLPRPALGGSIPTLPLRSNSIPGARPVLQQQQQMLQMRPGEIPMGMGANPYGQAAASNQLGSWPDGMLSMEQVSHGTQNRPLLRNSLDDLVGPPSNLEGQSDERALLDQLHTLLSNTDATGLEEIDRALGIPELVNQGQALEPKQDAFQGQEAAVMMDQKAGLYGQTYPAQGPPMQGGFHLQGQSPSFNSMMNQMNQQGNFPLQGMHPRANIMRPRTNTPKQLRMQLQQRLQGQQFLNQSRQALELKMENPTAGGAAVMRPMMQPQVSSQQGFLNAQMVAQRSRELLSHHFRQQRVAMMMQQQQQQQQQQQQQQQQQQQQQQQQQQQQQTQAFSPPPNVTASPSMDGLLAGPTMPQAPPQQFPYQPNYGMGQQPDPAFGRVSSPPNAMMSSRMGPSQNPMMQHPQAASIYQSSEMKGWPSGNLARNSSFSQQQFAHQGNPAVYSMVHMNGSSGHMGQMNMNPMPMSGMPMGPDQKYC
# [3] = test system: transactivating tegument protein VP16 (Human herpesvirus 1), Gal4-VP16 luciferase reporter; test: repression of VP16-driven luciferase reporter – cell-based, luminescence, high throughput, counter-screen for SRC3 inhibitor project (AID 588794; in the data active means inhibition above about 30%); settings: mammalian cells, at 3.6 µM, active compounds read high
# [4] = target: Nuclear receptor coactivator 1 (Homo sapiens) (UniProt Q15788); test: NCOA1 GAL4-fusion reporter inhibition – cell-based, luminescence, quadruplicate, confirmation (AID 588820;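 active means mean inhibition above 46.68%, the untreated control wells mean plus 3 SD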;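 further: 0% = DMSO wells and 100% = gossypol 36 µM treated wells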); settings: HEK293 GAL4-SRC1 luciferase reporter, at 3.6 µM, active compounds read high
# Nuclear receptor coactivator 1 (Homo sapiens), sequence (Q15788 whole entry, looked up, the tested form may be a part): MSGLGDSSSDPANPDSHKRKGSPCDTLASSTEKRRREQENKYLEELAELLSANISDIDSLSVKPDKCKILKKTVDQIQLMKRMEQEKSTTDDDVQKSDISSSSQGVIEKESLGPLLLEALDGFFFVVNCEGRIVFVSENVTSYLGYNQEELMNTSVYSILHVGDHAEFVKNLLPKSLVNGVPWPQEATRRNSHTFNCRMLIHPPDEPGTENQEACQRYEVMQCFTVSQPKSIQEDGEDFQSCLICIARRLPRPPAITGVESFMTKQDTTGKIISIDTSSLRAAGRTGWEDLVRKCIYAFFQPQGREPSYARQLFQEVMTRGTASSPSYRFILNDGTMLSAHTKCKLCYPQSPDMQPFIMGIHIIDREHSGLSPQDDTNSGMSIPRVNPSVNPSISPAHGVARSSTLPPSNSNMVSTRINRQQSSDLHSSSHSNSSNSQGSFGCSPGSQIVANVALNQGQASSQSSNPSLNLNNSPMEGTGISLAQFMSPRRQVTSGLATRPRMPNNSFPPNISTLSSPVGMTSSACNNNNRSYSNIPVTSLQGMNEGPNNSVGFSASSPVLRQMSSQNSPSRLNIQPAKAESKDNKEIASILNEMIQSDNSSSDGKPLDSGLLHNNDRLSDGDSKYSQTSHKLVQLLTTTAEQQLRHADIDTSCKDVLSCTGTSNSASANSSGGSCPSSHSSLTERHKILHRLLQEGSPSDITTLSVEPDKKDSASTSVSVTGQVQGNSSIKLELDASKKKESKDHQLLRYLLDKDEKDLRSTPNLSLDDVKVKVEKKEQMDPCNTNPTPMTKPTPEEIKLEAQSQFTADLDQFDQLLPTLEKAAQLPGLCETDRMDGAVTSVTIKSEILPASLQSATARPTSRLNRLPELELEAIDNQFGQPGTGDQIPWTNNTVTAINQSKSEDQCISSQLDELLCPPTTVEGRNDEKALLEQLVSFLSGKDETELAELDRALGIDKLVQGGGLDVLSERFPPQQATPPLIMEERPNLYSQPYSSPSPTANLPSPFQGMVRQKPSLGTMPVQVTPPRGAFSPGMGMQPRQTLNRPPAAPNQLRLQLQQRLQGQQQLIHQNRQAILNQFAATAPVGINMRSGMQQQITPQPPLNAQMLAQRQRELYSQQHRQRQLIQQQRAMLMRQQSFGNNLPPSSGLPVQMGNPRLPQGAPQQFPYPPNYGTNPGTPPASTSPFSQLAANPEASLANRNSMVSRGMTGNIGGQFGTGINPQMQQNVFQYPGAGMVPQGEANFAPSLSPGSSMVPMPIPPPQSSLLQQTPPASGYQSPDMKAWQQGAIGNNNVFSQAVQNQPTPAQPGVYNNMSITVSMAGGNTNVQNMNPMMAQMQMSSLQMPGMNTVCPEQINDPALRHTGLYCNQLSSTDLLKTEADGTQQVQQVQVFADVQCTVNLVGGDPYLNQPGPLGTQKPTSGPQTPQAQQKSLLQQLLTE
# [5] = repression of VP16-driven luciferase reporter – cell-based, luminescence, high throughput, counter-screen for SRC1 inhibitor project (AID 588824; in the data active means inhibition above about 25%); settings: cell-based VP16 transactivation luciferase luminescence; at 3.6 µM; active compounds read high
# [6] = test system: transactivating tegument protein VP16 (Human herpesvirus 1); test: compounds suppressing VP16-driven luciferase signal – cell-based, luminescence, single concentration, counter-screen for SRC2 inhibitor project (AID 652007; in the data active means inhibition above about 36%); settings: cell-based VP16 transactivation luciferase reporter, at 8.9 µM, active compounds read high
# [7] = target: Nuclear receptor coactivator 2 (Homo sapiens) (UniProt Q15596); test: inhibition of GAL4-SRC2 driven luciferase expression – cell-based, luminescence, HEK293, triplicate, confirmation (AID 652008;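 active means mean inhibition above 46.5%, the solvent-only control mean plus 3 SD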;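 further: 0% = DMSO-treated cells and 100% = Gossypol at 36 µM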); settings: HEK293 GAL4-SRC2 luciferase reporter, at 8.9 µM, active compounds read high
# Nuclear receptor coactivator 2 (Homo sapiens), sequence (Q15596 whole entry, looked up, the tested form may be a part): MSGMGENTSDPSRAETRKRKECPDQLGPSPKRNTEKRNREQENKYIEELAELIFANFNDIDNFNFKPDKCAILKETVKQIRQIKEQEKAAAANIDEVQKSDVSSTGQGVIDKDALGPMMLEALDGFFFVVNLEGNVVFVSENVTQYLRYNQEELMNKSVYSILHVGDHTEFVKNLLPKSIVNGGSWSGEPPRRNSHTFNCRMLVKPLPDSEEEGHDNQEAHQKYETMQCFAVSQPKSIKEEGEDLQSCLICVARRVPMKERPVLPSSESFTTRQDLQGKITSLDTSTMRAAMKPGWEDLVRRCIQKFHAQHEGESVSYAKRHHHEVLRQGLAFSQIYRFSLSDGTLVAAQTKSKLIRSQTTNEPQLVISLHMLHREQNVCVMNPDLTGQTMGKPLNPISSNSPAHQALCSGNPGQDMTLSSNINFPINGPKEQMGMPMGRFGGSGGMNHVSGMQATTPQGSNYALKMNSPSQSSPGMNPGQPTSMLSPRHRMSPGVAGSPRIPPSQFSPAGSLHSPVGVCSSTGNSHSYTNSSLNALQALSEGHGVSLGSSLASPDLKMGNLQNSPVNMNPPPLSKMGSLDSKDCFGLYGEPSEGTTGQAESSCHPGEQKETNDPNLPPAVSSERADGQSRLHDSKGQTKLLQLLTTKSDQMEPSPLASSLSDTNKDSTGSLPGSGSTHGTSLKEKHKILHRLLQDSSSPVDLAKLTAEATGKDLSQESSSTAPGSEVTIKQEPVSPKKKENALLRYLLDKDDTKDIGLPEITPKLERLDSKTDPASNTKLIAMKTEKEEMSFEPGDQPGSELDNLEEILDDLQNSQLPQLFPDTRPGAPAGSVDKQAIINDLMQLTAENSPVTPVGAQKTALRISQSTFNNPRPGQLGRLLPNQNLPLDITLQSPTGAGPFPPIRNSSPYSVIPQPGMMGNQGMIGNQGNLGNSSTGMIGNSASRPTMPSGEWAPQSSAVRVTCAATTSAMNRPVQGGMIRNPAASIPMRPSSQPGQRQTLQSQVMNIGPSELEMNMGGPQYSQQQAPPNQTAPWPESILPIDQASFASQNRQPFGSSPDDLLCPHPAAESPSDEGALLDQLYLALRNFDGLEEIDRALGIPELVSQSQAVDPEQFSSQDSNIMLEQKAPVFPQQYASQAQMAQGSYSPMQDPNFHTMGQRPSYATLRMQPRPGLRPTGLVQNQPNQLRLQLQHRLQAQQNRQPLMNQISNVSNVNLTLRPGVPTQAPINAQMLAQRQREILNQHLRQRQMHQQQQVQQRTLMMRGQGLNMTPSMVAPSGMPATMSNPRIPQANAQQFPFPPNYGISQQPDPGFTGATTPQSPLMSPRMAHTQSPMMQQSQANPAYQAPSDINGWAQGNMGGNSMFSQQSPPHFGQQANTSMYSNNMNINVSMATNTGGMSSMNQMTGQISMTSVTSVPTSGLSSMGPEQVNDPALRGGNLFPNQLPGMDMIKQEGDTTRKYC
compound,measurement,setting,value
COc1ccc(-c2cc(C(=O)N3CCN(C(=O)c4ccccc4F)CC3)[nH]n2)cc1,inhibition,[1],21.7%
On1onc2c3cc(-c4ccccc4)nc3ccc21,inhibition,[1],49.3% (active)
CCOc1ccc(/C=N/Nc2cc(N3CCOCC3)nc(C)n2)c(O)c1,inhibition,[1],26.4% (active)
Nc1n[nH]c(C2CC2)c1N=Nc1ccc(Cl)c(Cl)c1,inhibition,[1],20.6%
Cc1cc2c(N=O)c(NO)ccc2[nH]1,inhibition,[1],33.3% (active)
COc1ccc(OC)c(-c2c3cc(O)c(=O)cc-3oc3cc(O)c(O)cc23)c1,inhibition,[1],169% (active)
O=C(O)c1cc(N/N=C/c2c(O)ccc3ccccc23)ccc1Cl,inhibition,[1],20.7%
C/C(=N/Nc1ccnc2cc(Cl)ccc12)c1ccc(N)cc1,inhibition,[1],26%
COc1ccc(-c2cc(-c3c(O)c(OC)c4occc4c3OC)[nH]n2)cc1,inhibition,[1],19.9%
COc1cc2c(C#N)c(N3CCc4ccccc4C3)nc(N)c2c(N)n1,inhibition,[1],32.4% (active)
O=Nc1c(O)c2ccccc2c2ccccc12,inhibition,[1],65.8% (active)
CCn1c(C)c(/C=N/Nc2nc3ccccc3s2)c2ccccc21,inhibition,[1],16.8%
CCOc1ccc(NC(=O)Nc2ccc3c(c2)N(C)C(=O)CS3)cc1,inhibition,[1],14.8%
Cc1csc(NC(=O)c2sc3nc(-c4cccs4)ccc3c2N)n1,inhibition,[1],42.6% (active)
CCc1ccc2[nH]c(O)c(N=NC3=NC(=O)CS3)c2c1,inhibition,[1],44% (active)
COC(=O)c1cc(C)nc2c1C(=O)C(=O)C=C2N1CCOCC1,inhibition,[1],40% (active)
same,inhibition,[2],69.5% (active)
same,inhibition,[3],54.7% (active)
same,inhibition,[4],-43.5%
same,inhibition,[5],52.3% (active)
same,inhibition,[6],54.2% (active)
same,inhibition,[7],99.2% (active)
